Experimental findings from PubChem BioAssay (EPA / NIEHS) are described below.

The target of assay [1] is human Dual Specificity Protein Phosphatase 3 (DUSP3), DUSP3 (gene 1845) (UniProt P51452). The experiment in a line: NVS_ENZ_hDUSP3: NovaScreen (NVS) Enzymatic Assay for human Dual Specificity Protein Phosphatase 3 (DUSP3) (AID 2283152). The method in brief: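 Cell-free assay with recombinant human DUSP3 and fluorogenic substrate, read by fluorescence intensity. Primary screen ran duplicate at 25 uM; actives followed up in concentration series; loss of signal versus DMSO scored.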

The target of assay [2] is human Janus Kinase 2 (Jak2), JAK2 (gene 3717) (UniProt O60674). The assay can be described thus: NVS_ENZ_hJak2: NovaScreen (NVS) Enzymatic Assay for human Janus Kinase 2 (Jak2) (AID 2283169). The method in brief: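 Cell-free recombinant human JAK2 enzyme activity assay, fluorescence/electrophoretic mobility shift read 1 h after dosing. Screened in duplicate at 25 uM, then concentration-response up to 50 uM; activity as signal loss relative to DMSO.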

For assay [3], the target named is human Mitogen- and Stress-activated Protein Kinase-1 (Msk1), RPS6KA5 (gene 9252) (UniProt O75582). The experiment in a line: NVS_ENZ_hMsk1: NovaScreen (NVS) Enzymatic Assay for human Mitogen- and Stress-activated Protein Kinase-1 (Msk1) (AID 2283187). The method in brief: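 Recombinant kinase with fluorescent substrate; product separated by electrophoretic mobility shift, read 1 h after dosing. Screened in duplicate at 25 uM; hits (e.g. ≥30% inhibition) tested in concentration–response up to 50 uM. DMSO baseline.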

Assay [4] has as its target human MAP Kinase-Activated Protein Kinase 2 (MAPKAPK2), MAPKAPK2 (gene 9261) (UniProt P49137). The assay can be described thus: NVS_ENZ_hMAPKAPK2: NovaScreen (NVS) Enzymatic Assay for human MAP Kinase-Activated Protein Kinase 2 (MAPKAPK2) (AID 2283178). The method in brief:
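Cell-free recombinant human MAPKAPK2 activity measured by fluorescence with electrophoretic mobility shift separation of substrate and product, 1 hr after dosing. Loss of signal versus DMSO; primary screen at 25 uM, concentration-response up to 50 uM.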

Assay [5] deals with human Casein Kinase 1-delta (CK1D), CSNK1D (gene 1453) (UniProt P48730). The experiment in a line: NVS_ENZ_hCK1D: NovaScreen (NVS) Enzymatic Assay for human Casein Kinase 1-delta (CK1D) (AID 2283148). The method in brief:
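Recombinant human CK1-delta, cell-free; fluorescent substrate with electrophoretic mobility-shift separation of product, read 1 h after dosing. Single 25 uM duplicate screen, then concentration-response up to 50 uM; loss of signal vs DMSO.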

Assay [6] has as its target human Colony Stimulating Factor 1 Receptor (CSF1R), CSF1R (gene 1436) (UniProt P07333). The assay can be described thus: NVS_ENZ_hCSF1R: NovaScreen (NVS) Enzymatic Assay for human Colony Stimulating Factor 1 Receptor (CSF1R) (AID 2283150). The method in brief:
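Cell-free recombinant human CSF1R kinase with fluorescent substrate, product separated by electrophoretic mobility shift; read 1 h after dosing. Primary screen at 25 uM in duplicate, actives then in concentration-response up to 50 uM, relative to DMSO.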

For assay [7], the target named is human Matrix Metalloproteinase-7 (MMP7), MMP7 (gene 4316) (UniProt P09237). The experiment in a line: NVS_ENZ_hMMP7: NovaScreen (NVS) Enzymatic Assay for human Matrix Metalloproteinase-7 (MMP7) (AID 2283183). Summed up:
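Cell-free fluorescence enzymatic assay read 1 h after compound addition, activity loss analyzed against DMSO. Primary duplicate testing at 25 uM; compounds meeting threshold rerun in singleton concentration-response up to 50 uM.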

Assay [8] addresses human Ephrin type-A Receptor 1 (EphA1), EPHA1 (gene 2041) (UniProt P21709). The experiment in a line: NVS_ENZ_hEphA1: NovaScreen (NVS) Enzymatic Assay for human Ephrin type-A Receptor 1 (EphA1) (AID 2283158).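 Further: activity is signal loss versus DMSO meaning EphA1 kinase inhibition.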 The method in brief: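 Biochemical kinase assay run cell-free; 1 h incubation; readout is fluorescence with mobility-shift separation of product. Concentration-response up to 50 uM for actives from a 25 uM screen.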

The target in assay [9] is human Elastase, ELANE (gene 1991) (UniProt P08246). The assay can be described thus: NVS_ENZ_hElastase: NovaScreen (NVS) Enzymatic Assay for human Elastase (AID 2283153). Summed up:
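Cell-free elastase from human neutrophils, 1.5 h after dosing, activity read by absorbance. Primary screen in duplicate at 25 uM; hits (e.g., 30% inhibition) rerun in singleton concentration-response up to 50 uM, fitted versus DMSO.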

Assay [10] addresses human Esterase Plasma (ES), BCHE (gene 590) (UniProt P06276). The assay can be described thus: NVS_ENZ_hES: NovaScreen (NVS) Enzymatic Assay for human Esterase Plasma (ES) (AID 2283157). The method in brief: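 Cell-free enzyme assay using esterase extracted from human plasma; colorimetric absorbance read 0.25 hour after dosing. Single-concentration duplicate screen at 25 uM, then concentration-response up to 50 uM; loss of signal scored against DMSO baseline.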

Assay [11] deals with human Matrix Metalloproteinase-3 (MMP3), MMP3 (gene 4314) (UniProt P08254). The experiment in a line: NVS_ENZ_hMMP3: NovaScreen (NVS) Enzymatic Assay for human Matrix Metalloproteinase-3 (MMP3) (AID 2283185). The method in brief: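 Cell-free recombinant human MMP3 activity, fluorescence intensity read 1 h after dosing. Primary screen duplicate at 25 uM, actives retested in concentration series; loss of signal vs DMSO baseline.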

Assay [12] addresses Histone deacetylase 3 (Homo sapiens) (UniProt O15379). The assay can be described thus: NVS_ENZ_hHDAC3: NovaScreen (NVS) Enzymatic Assay for human Histone Deacetylase 3 (HDAC3) (AID 2283163). The method in brief:
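Recombinant human HDAC3 with fluorescent substrate, 1 h after dosing; product separated from substrate by electrophoretic mobility shift and read by fluorescence. Primary screen at 25 uM in duplicate; actives (e.g. ≥30% inhibition) retested in concentration-response up to 50 uM.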

Assay [13] deals with human Caspase 8 (CASP8), CASP8 (gene 841) (UniProt Q14790). The assay can be described thus: NVS_ENZ_hCASP8: NovaScreen (NVS) Enzymatic Assay for human Caspase 8 (CASP8) (AID 2283146). Summed up: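 E. coli-expressed enzyme was used in a cell-free fluorogenic substrate assay read 1 h after dosing. Loss of signal was scored relative to DMSO, and the primary screen was run in duplicate at 25 uM.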

The next assay deals with CDK2 (gene 1017) (UniProt P24941). The experiment in a line: NVS_ENZ_hCDK2: NovaScreen (NVS) Enzymatic Assay for human Cyclin-Cependent Kinase 2 (CDK2) (AID 2283144). Summed up: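 Cell-free recombinant human CDK2 with fluorescent substrate, product separated by electrophoretic mobility shift; 1 hr read. Primary screen at 25 uM in duplicate, actives retested in concentration-response up to 50 uM; loss of signal versus DMSO.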

The target of assay [14] is human FYN Proto-Oncogene, Src family Tyrosine Kinase (Fyn), FYN (gene 2534) (UniProt P06241). The assay can be described thus: NVS_ENZ_hFyn: NovaScreen (NVS) Enzymatic Assay for human FYN Proto-Oncogene, Src family Tyrosine Kinase (Fyn) (AID 2283161). Summed up: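 Recombinant enzyme with fluorescent substrate, product separated by electrophoretic mobility shift; read 1 h after dosing. Duplicate 25 uM single-point screen, actives retested in concentration series; loss of signal vs DMSO.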

For assay [15], the target named is human c-Jun N-terminal Kinases (JNK2), MAPK9 (gene 5601) (UniProt P45984). The assay can be described thus: NVS_ENZ_hJNK2: NovaScreen (NVS) Enzymatic Assay for human c-Jun N-terminal Kinases (JNK2) (AID 2283171). The method in brief: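 Cell-free recombinant human JNK2 activity assay; fluorescent substrate and product separated by electrophoretic mobility shift, read 1 h after dosing. Primary duplicate screen at 25 uM; actives run in concentration-response up to 50 uM, relative to DMSO.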

Assay [16] deals with Mitogen-activated protein kinase 3 (Homo sapiens) (UniProt P27361). The experiment in a line: NVS_ENZ_hMAPK3: NovaScreen (NVS) Enzymatic Assay for human Mitogen-Activated Protein Kinase 3 (MAPK 3) (AID 2283177). Summed up:
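Cell-free enzymatic assay with recombinant protein and specific substrate; fluorescence and electrophoretic mobility shift read-out 1 h after dosing. Primary screen duplicate at 25 uM; actives then run in concentration-response up to 50 uM, loss of signal versus DMSO.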

In assay [17] the target is Collagenase 3 (Homo sapiens) (UniProt P45452). The assay can be described thus: NVS_ENZ_hMMP13: NovaScreen (NVS) Enzymatic Assay for human Matrix Metalloproteinase-13 (MMP13) (AID 2283182). The method in brief: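 Recombinant MMP13 cleaving fluorescent substrate, cell-free, measured 1 h after dosing. Primary duplicate screen at 25 uM; actives tested in concentration-response up to 50 uM; loss of signal relative to DMSO.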

Assay [18] has as its target human Matrix Metalloproteinase-2 (MMP2), MMP2 (gene 4313) (UniProt P08253). The experiment in a line: NVS_ENZ_hMMP2: NovaScreen (NVS) Enzymatic Assay for human Matrix Metalloproteinase-2 (MMP2) (AID 2283184). The method in brief: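 Cell-free recombinant MMP2 activity with a fluorescent substrate, read 1 h after dosing. Primary screen in duplicate at 25 uM; actives then run in concentration series; loss of signal fitted versus DMSO.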

Records with an inconclusive call do not appear. Activity calls are given as the source filed them. How the source made its calls: active means hit-call score of the fitted dose curve at least 0.9, where 1 is the maximum; inconclusive means response in the unintended direction; inactive means score below 0.9.

Chain of human Esterase Plasma (ES), BCHE (gene 590) (P06276 whole entry, looked up): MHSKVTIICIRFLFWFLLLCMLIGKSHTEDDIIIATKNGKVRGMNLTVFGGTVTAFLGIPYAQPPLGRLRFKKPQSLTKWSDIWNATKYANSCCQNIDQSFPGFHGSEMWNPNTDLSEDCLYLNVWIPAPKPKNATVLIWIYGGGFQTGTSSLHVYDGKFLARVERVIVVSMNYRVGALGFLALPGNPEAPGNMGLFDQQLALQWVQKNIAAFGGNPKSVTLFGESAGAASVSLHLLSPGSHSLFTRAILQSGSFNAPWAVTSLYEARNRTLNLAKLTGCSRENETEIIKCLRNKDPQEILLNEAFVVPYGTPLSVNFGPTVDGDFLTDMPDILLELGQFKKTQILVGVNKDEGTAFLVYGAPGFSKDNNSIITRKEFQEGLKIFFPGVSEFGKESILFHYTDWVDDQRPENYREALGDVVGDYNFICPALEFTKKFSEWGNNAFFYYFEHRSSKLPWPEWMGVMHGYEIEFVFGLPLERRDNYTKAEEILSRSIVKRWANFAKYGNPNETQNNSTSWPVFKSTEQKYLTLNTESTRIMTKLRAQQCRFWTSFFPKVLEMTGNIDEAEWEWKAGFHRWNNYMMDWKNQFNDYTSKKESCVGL
Chain of human Ephrin type-A Receptor 1 (EphA1), EPHA1 (gene 2041) (P21709 whole entry, looked up): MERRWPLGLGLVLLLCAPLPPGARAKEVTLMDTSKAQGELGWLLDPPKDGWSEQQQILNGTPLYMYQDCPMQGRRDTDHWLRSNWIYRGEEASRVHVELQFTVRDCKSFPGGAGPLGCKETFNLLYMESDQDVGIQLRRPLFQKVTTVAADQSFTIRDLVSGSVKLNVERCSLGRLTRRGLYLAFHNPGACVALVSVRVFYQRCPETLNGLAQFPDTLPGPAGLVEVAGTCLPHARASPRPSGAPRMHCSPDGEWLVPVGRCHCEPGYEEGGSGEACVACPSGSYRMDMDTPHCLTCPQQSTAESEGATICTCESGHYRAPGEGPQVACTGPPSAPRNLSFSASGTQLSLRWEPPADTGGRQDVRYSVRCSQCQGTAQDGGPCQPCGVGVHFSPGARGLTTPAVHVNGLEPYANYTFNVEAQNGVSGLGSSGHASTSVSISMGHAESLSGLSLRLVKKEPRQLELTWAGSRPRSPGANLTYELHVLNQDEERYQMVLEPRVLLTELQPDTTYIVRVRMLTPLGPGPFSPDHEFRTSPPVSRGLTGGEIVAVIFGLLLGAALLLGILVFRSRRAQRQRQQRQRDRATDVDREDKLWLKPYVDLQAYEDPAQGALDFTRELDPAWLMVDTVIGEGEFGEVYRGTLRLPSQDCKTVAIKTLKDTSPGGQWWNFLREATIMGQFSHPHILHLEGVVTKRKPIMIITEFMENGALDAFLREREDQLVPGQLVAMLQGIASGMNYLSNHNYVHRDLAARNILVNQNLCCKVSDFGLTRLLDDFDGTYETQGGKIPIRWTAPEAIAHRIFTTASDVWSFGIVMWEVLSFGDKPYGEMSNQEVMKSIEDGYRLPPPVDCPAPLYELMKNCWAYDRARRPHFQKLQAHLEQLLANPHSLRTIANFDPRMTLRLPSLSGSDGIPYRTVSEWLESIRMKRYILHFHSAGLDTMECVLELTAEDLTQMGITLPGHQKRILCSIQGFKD
Chain of human Casein Kinase 1-delta (CK1D), CSNK1D (gene 1453) (P48730 whole entry, looked up): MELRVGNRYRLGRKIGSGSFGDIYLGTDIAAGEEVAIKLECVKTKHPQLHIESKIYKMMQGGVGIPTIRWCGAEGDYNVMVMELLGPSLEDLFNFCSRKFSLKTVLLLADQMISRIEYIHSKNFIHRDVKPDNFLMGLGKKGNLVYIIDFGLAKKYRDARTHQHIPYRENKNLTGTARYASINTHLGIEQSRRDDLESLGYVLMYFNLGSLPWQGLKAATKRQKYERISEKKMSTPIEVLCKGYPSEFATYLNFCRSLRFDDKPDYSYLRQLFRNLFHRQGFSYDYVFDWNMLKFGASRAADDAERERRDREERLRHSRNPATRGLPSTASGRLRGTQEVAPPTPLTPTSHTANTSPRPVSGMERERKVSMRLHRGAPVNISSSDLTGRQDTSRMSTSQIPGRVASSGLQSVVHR
Chain of human Elastase, ELANE (gene 1991) (P08246 whole entry, looked up): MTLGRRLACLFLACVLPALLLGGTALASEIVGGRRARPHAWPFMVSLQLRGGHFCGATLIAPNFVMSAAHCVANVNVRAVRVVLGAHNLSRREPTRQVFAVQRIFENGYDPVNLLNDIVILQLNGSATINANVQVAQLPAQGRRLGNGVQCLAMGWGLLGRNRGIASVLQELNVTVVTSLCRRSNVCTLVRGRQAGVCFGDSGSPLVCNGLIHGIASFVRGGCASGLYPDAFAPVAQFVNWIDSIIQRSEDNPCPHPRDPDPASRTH
Chain of human Dual Specificity Protein Phosphatase 3 (DUSP3), DUSP3 (gene 1845) (P51452 whole entry, looked up): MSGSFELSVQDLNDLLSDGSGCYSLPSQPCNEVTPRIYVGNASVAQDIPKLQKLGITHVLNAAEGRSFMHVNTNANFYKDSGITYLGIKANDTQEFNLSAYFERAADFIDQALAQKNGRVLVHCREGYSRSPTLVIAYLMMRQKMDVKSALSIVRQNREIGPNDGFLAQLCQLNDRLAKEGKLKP
Chain of human Janus Kinase 2 (Jak2), JAK2 (gene 3717) (O60674 whole entry, looked up): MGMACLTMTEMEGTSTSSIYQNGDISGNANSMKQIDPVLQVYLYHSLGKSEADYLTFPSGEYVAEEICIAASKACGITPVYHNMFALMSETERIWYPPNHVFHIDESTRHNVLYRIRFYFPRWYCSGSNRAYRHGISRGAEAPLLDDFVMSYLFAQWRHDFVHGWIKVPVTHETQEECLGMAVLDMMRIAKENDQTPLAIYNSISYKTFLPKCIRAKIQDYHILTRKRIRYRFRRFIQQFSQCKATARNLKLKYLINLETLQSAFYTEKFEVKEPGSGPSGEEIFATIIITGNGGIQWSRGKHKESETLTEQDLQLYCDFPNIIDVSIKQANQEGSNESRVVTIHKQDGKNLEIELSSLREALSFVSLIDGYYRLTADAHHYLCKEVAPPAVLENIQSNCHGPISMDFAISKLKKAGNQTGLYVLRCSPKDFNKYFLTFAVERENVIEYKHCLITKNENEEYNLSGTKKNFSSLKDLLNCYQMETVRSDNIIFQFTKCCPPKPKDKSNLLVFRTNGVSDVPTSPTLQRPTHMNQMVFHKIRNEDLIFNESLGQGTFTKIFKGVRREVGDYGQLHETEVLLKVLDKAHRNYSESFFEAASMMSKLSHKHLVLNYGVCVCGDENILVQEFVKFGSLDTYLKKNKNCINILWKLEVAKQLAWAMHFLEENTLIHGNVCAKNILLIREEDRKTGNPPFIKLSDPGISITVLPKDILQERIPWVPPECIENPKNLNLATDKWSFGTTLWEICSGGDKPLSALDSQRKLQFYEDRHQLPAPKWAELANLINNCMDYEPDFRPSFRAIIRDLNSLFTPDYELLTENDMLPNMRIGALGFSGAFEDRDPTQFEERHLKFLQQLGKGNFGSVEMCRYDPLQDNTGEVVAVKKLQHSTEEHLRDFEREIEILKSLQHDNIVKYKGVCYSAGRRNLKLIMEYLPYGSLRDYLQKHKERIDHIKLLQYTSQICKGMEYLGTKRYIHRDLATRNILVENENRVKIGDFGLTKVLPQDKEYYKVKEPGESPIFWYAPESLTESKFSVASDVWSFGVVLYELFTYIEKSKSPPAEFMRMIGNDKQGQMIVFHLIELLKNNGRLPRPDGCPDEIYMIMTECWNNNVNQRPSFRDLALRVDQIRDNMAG
Chain of human Colony Stimulating Factor 1 Receptor (CSF1R), CSF1R (gene 1436) (P07333 whole entry, looked up): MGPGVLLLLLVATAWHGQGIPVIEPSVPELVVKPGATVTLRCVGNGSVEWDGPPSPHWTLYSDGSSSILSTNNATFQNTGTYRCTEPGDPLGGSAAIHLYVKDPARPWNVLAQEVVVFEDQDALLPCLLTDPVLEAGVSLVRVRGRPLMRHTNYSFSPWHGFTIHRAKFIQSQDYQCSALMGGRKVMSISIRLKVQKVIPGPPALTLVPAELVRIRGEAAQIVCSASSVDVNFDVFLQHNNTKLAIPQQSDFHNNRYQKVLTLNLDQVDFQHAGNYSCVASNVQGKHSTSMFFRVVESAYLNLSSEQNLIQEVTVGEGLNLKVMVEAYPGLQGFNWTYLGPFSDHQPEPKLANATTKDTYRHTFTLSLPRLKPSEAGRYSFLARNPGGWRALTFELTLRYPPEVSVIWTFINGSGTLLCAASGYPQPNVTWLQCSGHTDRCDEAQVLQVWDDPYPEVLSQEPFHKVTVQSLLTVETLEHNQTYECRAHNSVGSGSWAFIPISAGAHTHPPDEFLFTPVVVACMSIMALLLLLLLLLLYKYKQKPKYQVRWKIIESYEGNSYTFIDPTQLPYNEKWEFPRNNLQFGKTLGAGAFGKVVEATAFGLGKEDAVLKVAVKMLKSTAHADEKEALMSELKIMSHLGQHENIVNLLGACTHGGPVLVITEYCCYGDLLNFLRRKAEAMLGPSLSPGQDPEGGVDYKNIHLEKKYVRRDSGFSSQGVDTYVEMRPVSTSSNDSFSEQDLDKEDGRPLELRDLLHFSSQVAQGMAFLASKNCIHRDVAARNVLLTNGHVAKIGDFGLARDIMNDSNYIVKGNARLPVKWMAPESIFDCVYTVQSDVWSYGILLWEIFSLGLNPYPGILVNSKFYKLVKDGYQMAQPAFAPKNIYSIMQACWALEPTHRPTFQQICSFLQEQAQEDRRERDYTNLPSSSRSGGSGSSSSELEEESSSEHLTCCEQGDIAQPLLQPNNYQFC
Chain of Mitogen-activated protein kinase 3 (Homo sapiens) (P27361 whole entry, looked up): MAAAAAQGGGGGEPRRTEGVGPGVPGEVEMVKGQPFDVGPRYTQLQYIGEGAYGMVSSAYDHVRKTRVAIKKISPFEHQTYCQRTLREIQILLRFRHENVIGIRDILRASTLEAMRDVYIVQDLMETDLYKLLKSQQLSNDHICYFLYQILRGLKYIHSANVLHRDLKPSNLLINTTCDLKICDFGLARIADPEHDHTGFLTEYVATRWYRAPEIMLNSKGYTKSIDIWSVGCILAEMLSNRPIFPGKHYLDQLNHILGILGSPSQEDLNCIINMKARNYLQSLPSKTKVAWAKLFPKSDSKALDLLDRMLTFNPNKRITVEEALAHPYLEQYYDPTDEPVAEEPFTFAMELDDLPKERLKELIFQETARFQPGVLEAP

With `CC(C)(C)CC(C)(C)c1ccc(O)c(-n2nc3ccccc3n2)c1`, the AC50 – broadly, the midpoint of the concentration-response curve, whichever way the signal moves – in assay [1] was 10.6 µM (active). Besides, the outcome in assay [2] and in assay [3] was inactive.
With `OCCC(F)(F)C(F)(F)C(F)(F)C(F)(F)C(F)(F)C(F)(F)C(F)(F)C(F)(F)F`, in assay [4], the molecule was classed as inactive.
Take `COCC(C)OCC(C)O` (stereo not given): the outcome in [5], in assay [6], in assay [2], in assay [7] and in assay [3] was inactive.
On to `COCC(C)O` (stereo not given), for which the outcome in assay [8] was inactive.
With `CC#C[C@]1(O)CC[C@H]2[C@@H]3CCC4=CC(=O)CCC4=C3[C@@H](c3ccc(N(C)C)cc3)C[C@@]21C`, in assay [1], the call was inactive. The AC50 in [9] is 2.18 µM (active); in assay [10], 4.97 µM (active).
For the molecule `NC(=O)N1C(=O)C(C(=O)c2cc(Cl)cs2)c2cc(F)c(Cl)cc21` (stereo not given), the AC50 in [1] is 12.2 µM (active); in assay [9] it was 16.9 µM (active).
On to `CCCCCCCCCCCCCC[N+](C)(C)C`, for which the result in assay [8] was inactive.
On the same count and under the same terms, then `C[C@@H]1C[C@H]2[C@@H]3CCC4=CC(=O)C=C[C@]4(C)[C@@]3(F)[C@@H](O)C[C@]2(C)[C@@]1(O)C(=O)COP(=O)(O)O`, with “inactive”.
On to `CC(C)CCCCCCOC(=O)CCCCC(=O)OCCCCCCC(C)C`, for which, in [11], the result was inactive.
For the molecule `Nc1cccc2c(N)cccc12`, the outcome in assay [9] and in [12] was inactive.
Consider `CCCCC(CC)COC(=O)CCCCC(=O)OCC(CC)CCCC` (stereo not given), for which the molecule was called inactive in assay [1].
`CC(=O)NC1(c2cccc(F)c2)CCN(CC[C@@]2(c3ccc(Cl)c(Cl)c3)CN(c3ccccc3)C(=O)CO2)CC1`: the AC50 was 8.58 µM (active) in assay [9] and 3.79 µM (active) in assay [10].
For the molecule `C=C(C)C(=O)OCCC(F)(F)C(F)(F)C(F)(F)C(F)(F)C(F)(F)C(F)(F)F`, in assay [13], the AC50 was 1.96 µM (active). Also, the molecule was called inactive in [2].
As for `CCCCCCCCOC(=O)CCCCCCCCC(=O)OCCCCCCCC`, the result in assay [1] and in assay [2] was inactive.
`O=C(O)Cc1cc(I)c(Oc2cc(I)c(O)c(I)c2)c(I)c1`: the outcome (with CDK2 (gene 1017); in assay [5]; in assay [6]; in [8]; in assay [14]; in assay [2]) was inactive. Also, the molecule was classed as inactive in assay [15] and in [16]. Further, the AC50 was 11 µM (active) in assay [1] and 18.5 µM (active) in [9].
As for `Oc1cc2ccccc2c2ccccc12`, the molecule was classed as inactive in assay [13]. Besides, the results for the AC50 in [10] and in assay [2] were 14.1 µM (active) and 25 µM (active), respectively.
Regarding `Cc1oc(-c2ccccc2)nc1CCOc1ccc(C[C@H](Nc2ccccc2C(=O)c2ccccc2)C(=O)O)cc1`, the AC50 in [1] is 14.9 µM (active); in assay [9] it was 10.6 µM (active); in assay [17], 7.33 µM (active); in assay [18] it was 16.1 µM (active). In assay [11], the molecule was called inactive.
Consider `O=C(O)c1ccccc1C(c1ccc(O)cc1)c1ccc(O)cc1`, for which the result in assay [5] and in assay [16] was inactive.
With `N#C[C@@H]1CC(F)(F)CN1C(=O)CNC1CC2CCC(C1)N2c1ncccn1` (stereo not given in full), the call in assay [6], in assay [15] and in assay [16] was inactive.
